The entries come from a sample that favours hits as a whole.
T cruzi growth-1 = blocks T. cruzi growth in NIH3T3 culture. inhibition, % at 8.34 µM. AID 624255. T. cruzi beta-gal in NIH3T3, GalScreen luminescence, 90 h. 77,000 compounds, 5.9% hits;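 active = mean inhibition above about 93%, with at least 55% of replicates each passing it, limit read from the data, passing the limit was not always enough; inconclusive = only one of those two conditions holds; inactive = neither condition holds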
C diff growth = blocks growth of Clostridium difficile; Clostridium difficile clinical isolate growth, OD600, 24 h; stronger effect = lower value; growth activity, negative = inhibition, % at 16 µg/mL (by protocol); 86,000 compounds, 0.25% hits;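 active = mean growth activity at or below -80% and every replicate also at or below -80%; inconclusive = mean at or below -80% but some replicate above -80%; inactive = mean growth activity above -80%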;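 also: 0% = DMSO wells and -100% = levofloxacin 16 µg/mL wells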
T cruzi growth-2 = Trypanosoma cruzi proliferation inhibition | inhibition, % at 8.35 µM | T. cruzi beta-gal in NIH3T3, GalScreen luminescence, 90 h | 5,600 compounds, 72% hits | shares compounds with T cruzi growth-1;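 active = mean replicate inhibition above about 95% and at least 55% of replicates individually reaching it, limit read from the data; inconclusive = only one of the two criteria is met; inactive = neither criterion is met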
T cruzi growth-3 = inhibitors of T. cruzi proliferation | inhibition, % at 2.09 µM | AID 651740 | shares compounds with T cruzi growth-1 | T. cruzi beta-gal in NIH3T3, GalScreen luminescence, 90 h | 5,600 compounds, 21% hits;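 active = mean inhibition above about 95%, with at least 55% of replicates also reaching it, limit read from the data; inconclusive = meets just one of the two conditions; inactive = meets neither condition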;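 also: plate controls were neutral control median for no effect and positive control median for full effect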
NIH3T3 tox = NIH/3T3 (mouse) viability loss. 5,600 compounds, 14% hits. shares compounds with T cruzi growth-1. cytotoxicity (signal decrease), % at 8.35 µM. NIH/3T3 viability, CellTiter-Glo ATP luminescence, 90 h;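 active = mean signal decrease across replicates above about 35% based on untreated-well scatter, with enough replicates individually passing, limit read from the data; inconclusive = no rule stated though some were filed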;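 also: 0% = median of neutral control wells and 100% = median of positive control wells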
NIH3T3 tox 2 = kills mouse NIH/3T3 fibroblasts. 5,600 compounds, 56% hits. AID 651744. inhibition, % at 24.9 µM. NIH/3T3 viability, CellTiter-Glo ATP luminescence, 90 h. shares compounds with T cruzi growth-1;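 active = mean loss of cell viability signal at or above a set limit, and enough replicates individually reaching it; inconclusive = meets only the mean limit or only the replicate share; inactive = meets neither condition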;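 also: 0% = median of neutral control wells and 100% = median of positive control wells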
* = called active by the depositor; ? = inconclusive; . = no result shown; + = active, no number.

SMILES	T cruzi growth-1	C diff growth	T cruzi growth-2	T cruzi growth-3	NIH3T3 tox	NIH3T3 tox 2
O=C(Cc1ccccc1)N1CCCCN2[C@@H](CO)[C@H](c3ccc(-c4ccccc4)cc3)[C@@H]2C1	100.1*	58.2	102.7*	74.8	25.2	101.7*
O=C(Cc1ccccn1)N1CCCCN2[C@@H](CO)[C@@H](c3ccc(-c4ccc(F)cc4)cc3)[C@@H]2C1	?	4.8	72.5	60.2	0.9	40.9*
CC=Cc1ccc2n(c1=O)C[C@@H]1[C@@H](CO)[C@H](C(=O)O)[C@H]2N1S(=O)(=O)c1ccccc1F (mixture of isomers)	-30.0	-0.9	.	.	.	.
COC(=O)[C@@H]1[C@@H](CO)[C@@H]2Cn3c(ccc(C4=CCCCC4)c3=O)[C@H]1N2CCc1ccccc1	46.7	0.6	.	.	.	.
O=C(Cc1ccccn1)N1CCCCN2[C@H](C1)[C@H](c1ccc(-c3ccc(F)cc3)cc1)[C@@H]2CO	91.9	1.8	.	.	.	.
COC(=O)[C@H]1[C@H](CO)[C@H]2Cn3c(cccc3=O)[C@@H]1N2C(=O)C1CCCC1	31.8	-0.6	.	.	.	.
C[C@@H]1CN([C@H](C)CO)C(=O)c2c(c3ccccc3n2C)-c2ccccc2CO[C@H]1CN(C)C(=O)Oc1ccccc1	.	-2.9	.	.	.	.
COc1ccc(-c2ccc([C@H]3[C@@H](CO)N4CCCCN(C(=O)Cc5ccncc5)C[C@H]34)cc2)cc1	88.3	-5.2	.	.	.	.
O=C(O)[C@@H]1[C@@H](CO)[C@@H]2Cn3c(ccc(C4=CCCCC4)c3=O)[C@H]1N2CCc1ccccc1	163.8*	.	71.9	11.8	8.5	46.4*
O=C(Cc1ccncc1)N1CCCCN2[C@H](C1)[C@H](c1ccc(C#Cc3ccccc3F)cc1)[C@@H]2CO	24.4	0.1	.	.	.	.
COC(=O)[C@@H]1[C@@H](CO)[C@@H]2Cn3c(ccc(-c4ccccc4)c3=O)[C@H]1N2CC1CCCC1	.	-12.6	.	.	.	.
O=C(Cc1ccccc1)N1CC2(C1)[C@H](c1ccccc1)[C@H](CO)N2Cc1cccc(Cl)c1	.	-4.1	.	.	.	.
O=C(Cc1ccccn1)N1CCCCN2[C@H](C1)[C@@H](c1ccc(-c3ccc(F)cc3)cc1)[C@@H]2CO	45.6	-1.3	.	.	.	.
COC(=O)[C@@H]1[C@@H](CO)[C@@H]2Cn3c(ccc(C4=CCCCC4)c3=O)[C@H]1N2C(=O)CC1CC1	33.2	-2.6	.	.	.	.
COC(=O)[C@H]1[C@H](CO)[C@H]2Cn3c(cccc3=O)[C@@H]1N2C(=O)C1CC1	-6.9	-4.0	.	.	.	.
O=C(Cc1ccccc1)N1CCCCN2[C@H](C1)[C@H](c1ccc(C#Cc3ccccc3)cc1)[C@@H]2CO	130.6*	4.9	104.3*	57.3	32.7	103.6*
COc1ccc(C#Cc2ccc([C@@H]3[C@H]4CN(C(=O)Cc5ccncc5)CCCCN4[C@H]3CO)cc2)cc1	105.5*	48.6	91.6	73.3	27.7	100.0*
Cc1ccccc1-c1ccc([C@H]2[C@@H](CO)N3CCCCN(C(=O)Cc4ccccn4)C[C@H]23)cc1	93.2	-10.1	.	.	.	.
O=C(O)[C@@H]1[C@@H](CO)[C@@H]2Cn3c(ccc(-c4cccnc4)c3=O)[C@H]1N2S(=O)(=O)c1ccccc1F	17.3	-2.8	.	.	.	.
COc1ccc(C#Cc2ccc([C@H]3[C@@H](CO)N4CCCCN(C(=O)Cc5ccccc5)C[C@H]34)cc2)cc1	76.7	-3.0	.	.	.	.
COC(=O)[C@H]1[C@H](CO)[C@H]2Cn3c(ccc(-c4ccccc4F)c3=O)[C@@H]1N2CC1CCCC1	+	-9.1	54.8	-7.4	1.9	45.3*
O=C1CNC[C@@H]2[C@@H](c3ccc(Br)cc3)[C@H](CO)N12	.	22.5	.	.	.	.
O=C(Cc1ccccn1)N1CCCCN2[C@H](CO)[C@@H](c3ccc(-c4ccccc4F)cc3)[C@@H]2C1	25.5	7.9	.	.	.	.
O=C(Cc1ccccc1)N1CCCCN2[C@H](CO)[C@@H](c3ccc(-c4ccccc4)cc3)[C@@H]2C1	30.8	50.4	.	.	.	.
COc1ccc(C#Cc2ccc([C@H]3[C@@H](CO)N4CCCCN(C(=O)Cc5ccncc5)C[C@@H]34)cc2)cc1	107.7*	2.3	105.4*	68.6	40.5*	63.7*
SMILES	T cruzi growth-1	C diff growth	T cruzi growth-2	T cruzi growth-3	NIH3T3 tox	NIH3T3 tox 2
CC(=O)N1[C@@H]2c3ccc(-c4cccc(C(=O)N(C)C)c4)c(=O)n3C[C@H]1[C@H](CO)[C@H]2C(=O)O	.	7.3	.	.	.	.
CCN1[C@@H]2c3ccc(-c4cccc(OC)c4)c(=O)n3C[C@H]1[C@H](CO)[C@H]2C(=O)OC	11.3	-1.0	.	.	.	.
COc1ccc(-c2ccc3n(c2=O)C[C@@H]2[C@@H](CO)[C@H](C(=O)O)[C@H]3N2C(=O)c2ccccc2F)cc1	-5.3	-3.5	.	.	.	.
O=C(Cc1ccccc1)N1CC2(C1)[C@H](c1ccccc1)[C@H](CO)N2Cc1cccc(F)c1	.	2.9	.	.	.	.
O=C(Cc1ccccc1)N1CCCCN2[C@H](C1)[C@@H](c1ccc(C#Cc3ccccc3)cc1)[C@@H]2CO	114.9*	-2.1	97.9*	73.2	?	102.9*
O=C(Cc1cccnc1)N1CCCCN2[C@@H](CO)[C@@H](c3ccc(/C=C/c4ccccc4)cc3)[C@@H]2C1	107.7*	21.9	96.7*	67.8	7.2	105.9*
COC(=O)[C@@H]1[C@@H](CO)[C@@H]2Cn3c(ccc(C4=CCCC4)c3=O)[C@H]1N2Cc1ccccn1	79.7	1.7	.	.	.	.
O=C(O)[C@@H]1[C@@H](CO)[C@@H]2Cn3c(ccc(-c4ccccc4)c3=O)[C@H]1N2CC1CCCCC1	97.4*	-0.4	-16.5	7.5	-20.9	-6.4
COCC(=O)N1[C@@H]2c3ccc(C4=CCCC4)c(=O)n3C[C@H]1[C@H](CO)[C@H]2C(=O)OC	33.7	1.2	.	.	.	.
COC(=O)[C@@H]1[C@@H](CO)[C@@H]2Cn3c(ccc(C4=CCCCC4)c3=O)[C@H]1N2Cc1ccccc1OC	.	0.0	.	.	.	.
CCCC#Cc1ccc([C@@H]2[C@H](CO)N3CCCCN(C(=O)Cc4ccccn4)C[C@@H]23)cc1	54.9	-5.5	.	.	.	.
COc1ccc(C#Cc2ccc([C@@H]3[C@@H](CO)N4CCCCN(C(=O)Cc5ccccc5)C[C@@H]34)cc2)cc1	110.9*	2.7	89.8	104.1*	-1.2	103.3*
COC(=O)[C@@H]1N[C@@H]2c3ccc(C4=CCCC4)c(=O)n3C[C@@H]2[C@H]1CO	-28.5	-0.9	.	.	.	.
COc1ccc(-c2ccc([C@@H]3[C@H](CO)N4CCCCN(C(=O)Cc5ccncc5)C[C@@H]34)cc2)cc1	99.0*	-3.9	98.1*	62.3	1.1	29.4*
Cc1ccccc1-c1ccc([C@@H]2[C@H](CO)N3CCCCN(C(=O)Cc4ccccn4)C[C@@H]23)cc1	?	-10.9	91.5	64.2	11.0	64.8*
COC(=O)[C@H]1[C@H](CO)[C@H]2Cn3c(ccc(-c4ccc(F)cc4)c3=O)[C@@H]1N2Cc1cccnc1	-110.2	-5.9	.	.	.	.
O=C(Cc1cccnc1)N1CCCCN2[C@H](C1)[C@@H](c1ccc(/C=C/c3ccccc3)cc1)[C@@H]2CO	102.6*	0.8	104.6*	99.8*	48.1*	105.0*
